An excerpt weighted towards active compounds, which were near 22% of everything screened.
CYP2C9 inhib: blocks human cytochrome P450 2C9; AID 777; inhibition, % at 5 µM; P11712; 20% of 96,000 active; CYP2C9 Supersomes, luciferin-H conversion, luminescence;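 active means blocking of liver enzyme CYP2C9 beyond about 50% at 5 µM, limit read from the data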
Target sequence (P11712 whole entry, looked up): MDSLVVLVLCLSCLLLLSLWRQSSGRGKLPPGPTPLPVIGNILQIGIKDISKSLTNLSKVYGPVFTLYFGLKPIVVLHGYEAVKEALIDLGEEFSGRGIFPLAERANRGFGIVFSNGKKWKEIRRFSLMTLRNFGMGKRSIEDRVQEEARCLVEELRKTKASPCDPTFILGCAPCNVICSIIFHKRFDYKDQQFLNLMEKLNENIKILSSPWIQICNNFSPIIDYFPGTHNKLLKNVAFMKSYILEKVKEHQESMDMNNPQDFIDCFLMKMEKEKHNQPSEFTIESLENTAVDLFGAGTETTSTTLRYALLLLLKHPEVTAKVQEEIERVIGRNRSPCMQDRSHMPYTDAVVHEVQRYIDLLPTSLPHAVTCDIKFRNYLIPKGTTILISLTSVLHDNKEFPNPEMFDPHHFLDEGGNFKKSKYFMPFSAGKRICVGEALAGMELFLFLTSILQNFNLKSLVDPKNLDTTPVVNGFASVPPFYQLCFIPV
CYP2C9 act: CYP2C9 (human) activation | P11712 | recombinant CYP2C9, luciferin-H conversion, luminescence; active compounds read high; factor 1 = untreated enzyme, 0 = blocked | activation factor at 5 µM | 1.4% of 96,000 active | AID 1024;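 active means activation factor of 2 or more for CYP2C9 at a 5 µM dose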
CYP2C19 act: cytochrome P450 2C19 (human) activation | 96,000 tested, under 10 active | AID 1025 | recombinant CYP2C19, luciferin-H EGE luminescence; active compounds read high; 0 = fully inhibited enzyme, 1 = untreated enzyme | activation factor at 5 µM | P33261;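 active means activation factor of at least 2 at 5 µM in the primary screen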
CYP2C19 inh: blocks human cytochrome P450 2C19. P33261. CYP2C19 Supersomes, luciferin-H EGE luminescence, 30 min. inhibition, % at 5 µM. 21% of 96,000 active. AID 778;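 active means CYP2C19 inhibition above a set limit at 5 µM in the primary screen, cut at about 50% in these data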
Measles CPE: protection of cells from measles virus; protection (pct of control), % at 4 µM; Measles virus-infected cells, CPE protection, absorbance; 1.5% of 140,000 active; AID 841; in the data active means protection mostly above about 24%, no sharp cut-off; inactive means mostly below about 26%
Numbers stand for hits; i = inactive; nt = no result shown.

SMILES	CYP2C9 inhib	CYP2C9 act	CYP2C19 act	CYP2C19 inh	Measles CPE
Cc1cc(C(=O)NNC(=S)NCC2CCCO2)cs1 (configuration not stated)	i	i	i	52	i
c1ccc(C2NCCn3cccc32)cc1 (configuration not stated)	i	i	i	i	i
c1ccc(N2CCN(c3ncnc4sc5c(c34)CCC5)CC2)cc1	72.0	i	i	75.2	i
CC(C)c1ccc(OCc2nc(-c3ccccn3)no2)c(Br)c1	i	i	i	i	i
COCCNC(=O)CSc1nc2cc(OC)c(OC)cc2c(=O)n1CCC1=CCCCC1	nt	nt	nt	nt	i
COc1cc(OC)c(NC(=O)CCNS(=O)(=O)c2cc(Br)cnc2N)cc1Cl	94.4	i	i	i	i
Oc1ccc(C=Nc2ccccc2-c2nc3ccccc3[nH]2)c(O)c1	nt	nt	nt	nt	i
CCN(CC)c1ccc(CC(=O)NC(C)Cc2ccccc2)cc1 (configuration not stated)	60	i	i	82	i
COc1ccc(C(=O)Cn2nnc(-c3ccccc3NC(=O)C3CCCCC3)n2)cc1	85	i	i	i	32
O=C(CC(c1ccco1)C1CCCCC1=O)c1ccccc1 (configuration not stated)	74.3	i	i	61.5	i
CC1/C(=N/O)CC(c2ccccc2)NC1c1ccccc1 (configuration not stated)	51	i	i	70	i
COc1ccc(C)cc1-n1nnnc1SCn1nnc2ccccc2c1=O	i	i	i	i	i
O=C(NC1(C(F)(F)F)NC(=O)N(c2ccc(F)c(Cl)c2)C1=O)c1ccncc1 (configuration not stated)	98	i	i	82	i
CC(C)NC(=O)c1onc(CSc2ccccc2)c1C(=O)O	i	i	i	i	i
Cc1ccc(S(=O)(=O)Cn2nnnc2C(c2ccccc2)N2CCN(c3ccccc3)CC2)cc1 (configuration not stated)	nt	nt	nt	nt	i
CCOC(=O)C1=C(Cc2ccc(OC)cc2)C(=O)c2ccccc2C1=O	54.6	i	i	56.5	i
O=C(Nc1ccc2c(c1)OCCO2)C1CCN(C(=O)c2ccccc2)CC1	nt	nt	i	i	i
COc1ccc(C)cc1-n1nnnc1SCc1csc(C)n1	73	i	i	99	i
O=C(CSc1nnc(-c2ccccc2)c(-c2ccccc2)n1)NCc1ccco1	nt	nt	nt	nt	i
CCC(c1nnnn1C(C)(C)CC)N(CCCO)Cc1cc2cc(C)cc(C)c2[nH]c1=O (configuration not stated)	76	i	i	63	i
COC(=O)c1c(NC(=O)CSc2nnnn2-c2ccccc2)sc2c1CCC(C)C2 (configuration not stated)	71	i	i	i	i
Cc1cc(NC(=O)CSc2nnc(-c3ccc4c(c3)OCCO4)o2)no1	i	i	i	i	i
Cc1cccc(NC(=O)CSc2nnc(CCC(=O)Nc3ccc(C)c(Cl)c3)n2C)c1	i	i	i	i	i
O=c1c2ccccc2nc(CSc2ncnc3nc[nH]c23)n1-c1cccc(C(F)(F)F)c1	i	i	i	i	27
CN1C(=O)/C(=C\c2ccccc2)Sc2ccc(C(=O)N3CCN(c4ccccn4)CC3)cc21	77	i	i	72	i
SMILES	CYP2C9 inhib	CYP2C9 act	CYP2C19 act	CYP2C19 inh	Measles CPE
CCOCCCNS(=O)(=O)c1ccc2c(c1)CCN2C(=O)CC	i	i	i	i	i
COc1cc(NC(=O)c2cccs2)c(C(=O)OCC(=O)NC(C)c2ccccc2)cc1OC (configuration not stated)	90	i	i	64	i
CC(=O)c1c(C(C)=O)c(C)n(Cc2ccccc2)c1C	i	i	i	i	i
Clc1cccc(Cl)c1Cn1c(-c2cccnc2Cl)nc2ccccc21	i	i	i	i	i
Cc1ccccc1N(C(=O)c1cccs1)c1nc2ccccc2s1	88	i	i	i	i
Cc1nnsc1NC(=O)OCc1ccccc1Cl	i	i	i	76.4	i
Cc1cc(C(=O)COc2ccc(C#N)cc2)c(C)n1-c1ccc2c(c1)OCO2	nt	nt	nt	nt	i
C/C(CC(=O)Nc1cc(Cl)ccc1Cl)=N\NC(=O)c1ccco1	i	i	i	i	i
CCOC(=O)Nc1ccc(OC)cc1S(=O)(=O)N1CCCCC1	i	i	i	63	i
O=C(CNC(=O)c1ccco1)OCc1ccc(Cl)cc1	i	i	i	82	i
CN1CC=C2C(C#N)=C(N)C(C#N)(C#N)C(c3cccc(Cl)c3Cl)C2C1 (configuration not stated)	91	i	i	93	i
CCCC(c1nnnn1CCOC)N1CCN(C(=O)c2ccco2)CC1 (configuration not stated)	i	i	i	50	i
O=C(CCc1ccc(S(=O)(=O)N2CCOCC2)cc1)Nc1nccs1	i	i	i	i	i
COc1ccc(S(=O)(=O)N2CCOCC2)c(Cl)c1Cl	i	4	i	70.2	i
O=c1oc2ccc(Br)cc2cc1S(=O)(=O)c1ccc(F)cc1	nt	nt	nt	nt	i
NC(=O)c1ccc(C(F)(F)F)n(Cc2ccccc2Cl)c1=O	i	i	i	69	i
Oc1ccc2ccccc2c1N=Nc1ccccn1	67	i	i	i	i
Cc1ccc(-c2nnnn2CS(=O)(=O)c2ccccc2)cc1	i	i	i	67.9	i
COC(=O)c1cc(COc2ccc3oc(C)c(C(=O)OC)c3c2)c(C)o1	i	i	i	i	i
O=C(CCCCCn1c(=O)[nH]c2ccsc2c1=O)NCc1ccc(F)cc1	87.7	i	i	i	i
CCCC(c1nnnn1C(C)(C)CC)N(CCCO)Cc1cc2cc(C)cc(C)c2[nH]c1=O (configuration not stated)	53	i	i	i	i
CCOC(=O)C(C)n1cnc2c(nnn2Cc2ccc(Cl)cc2)c1=O (configuration not stated)	i	2.5	i	i	i
Cc1nn(-c2ccccc2)c(C)c1/C=N/NC(=O)c1cc(C2CC2)[nH]n1	58	i	i	60	i
O=C1NC2(CCc3ccccc3C2)C(=O)N1CCOc1cccc(Cl)c1 (configuration not stated)	nt	nt	nt	nt	23
CCC(=O)c1ccc(OCC(O)CN2CCN(C(c3ccccc3)c3ccccc3)CC2)cc1 (configuration not stated)	66.8	i	i	i	i
SMILES	CYP2C9 inhib	CYP2C9 act	CYP2C19 act	CYP2C19 inh	Measles CPE
CCOc1ccc(OCC)c(NC(=O)CSc2nnc(-c3cccnc3)o2)c1	i	i	i	i	i
CCc1ccc(OCC2c3cc(OC)c(OC)cc3CCN2C(=S)NCCOC)cc1 (configuration not stated)	nt	nt	nt	nt	i
O=S(=O)(Nc1ccc(-n2cccc2)cc1)c1ccccc1	98	i	i	100	i
O=C1CCCC2=C1C(c1cccs1)n1ncnc1N2 (configuration not stated)	i	i	i	i	i
CCCc1nnc(SCC(=O)N2CCCC2)n1CC1CCCO1 (configuration not stated)	i	i	i	i	i
COc1ccc(S(=O)(=O)Nc2ccccc2SC)cc1C	i	2	i	98.7	i
COc1cccc(CC(NC(C)=O)C(=O)NC2CCN(c3nc(C)cc(C)c3C#N)CC2)c1OC (configuration not stated)	i	i	i	i	i
COc1ccccc1NC(=O)C12CC3CC(C1)CC(c1ccc(C)cc1)(C3)C2	i	i	i	57	i
COc1cc(/C=C2/C(=N)N3OC(C)=CC3=NC2=O)ccc1OCCOc1ccc(C)cc1	i	i	i	i	i
O=C1C(=O)c2ccc(-c3ccccc3)cc2-c2ccccc21	nt	nt	nt	nt	i
Cc1occc1C(=O)NNC(=O)C1CCCCC1	nt	nt	nt	nt	i

High-throughput results as filed in PubChem.
